Reference: the supplement of paper PMC3334620
In all, about 33,000 sequences were measured (“E-score (-0.5 to 0.5)”: median about -0.016, highest 2% from about 0.31 on). Shown is part of a subset that was picked to be rich in the highest values.

Target: Cst6 (UniProt P40535)
Test: PBM E-score (8-mer binding enrichment) (E-score (-0.5 to 0.5)); higher = stronger / more preferred TF binding
Details: protein concentration: 200 nM; construct: GST-DNA-binding domain
Protocol: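 Universal 'all 10-mer' protein binding microarrays (Agilent AMADID 015681) probed with GST-tagged S. cerevisiae TFs (full-length or DBD) made by in vitro transcription/translation (PURExpress), about 100-200 nM. Bound TF was detected with fluorescent anti-GST. Each ungapped 8-mer (which stands for itself and its reverse complement) is scored by the PBM enrichment score (E-score), a modified Wilcoxon-Mann-Whitney statistic from -0.5 to +0.5, computed with the Universal PBM Analysis Suite. Scale: above 0.35 generally sequence-specific binding.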

UniProt P40535, sequence (P40535 whole entry): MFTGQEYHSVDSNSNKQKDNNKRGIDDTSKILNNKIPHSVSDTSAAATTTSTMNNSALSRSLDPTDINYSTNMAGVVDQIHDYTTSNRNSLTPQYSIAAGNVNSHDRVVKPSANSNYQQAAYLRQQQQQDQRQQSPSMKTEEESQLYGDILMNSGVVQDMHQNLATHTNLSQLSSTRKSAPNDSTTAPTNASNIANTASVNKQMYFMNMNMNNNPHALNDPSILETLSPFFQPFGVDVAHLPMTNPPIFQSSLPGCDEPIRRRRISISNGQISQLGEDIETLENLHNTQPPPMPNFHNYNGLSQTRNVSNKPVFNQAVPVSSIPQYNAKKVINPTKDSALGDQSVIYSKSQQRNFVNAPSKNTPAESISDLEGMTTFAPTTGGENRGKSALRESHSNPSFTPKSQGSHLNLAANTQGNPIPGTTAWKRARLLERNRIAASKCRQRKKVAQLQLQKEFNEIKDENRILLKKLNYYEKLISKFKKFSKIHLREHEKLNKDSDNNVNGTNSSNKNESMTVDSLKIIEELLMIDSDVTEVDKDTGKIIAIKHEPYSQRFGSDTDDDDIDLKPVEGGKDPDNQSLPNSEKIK

Sequence | PBM E-score
AAGCTAAG | -0.252
TACGAAAA | 0.233
CCGGCGTC | -0.0641
ACGTCAAT | 0.455
CTTATGAA | 0.052
GAGGATTA | -0.125
AATACGGC | 0.324
AACACCTC | -0.0672
ATGTAATG | 0.394
CACAGTGG | -0.124
AATGACGC | 0.453
AGGGGGTA | -0.392
ATATGACA | 0.304
ATTGATTA | 0.308
CCGCGTCG | 0.0654
ACGGCAAG | 0.0822
CGCGTCAG | 0.0126
TATGCTAA | 0.0861
ACTCGCCA | -0.037
CATGACGA | 0.438
AATCATCC | 0.113
CGTGACTC | -0.1
ATTACACG | 0.205
AAAATAAC | 0.178
CGGAGATC | -0.205

Sequence | PBM E-score
CGACGGCA | -0.00873
ACCCTTCG | -0.0964
AGGCGCCA | 0.0572
TAACGAAA | 0.27
CGACGTCG | -0.0227
GCCGTGAC | 0.341
AAATGGCG | 0.142
CTCATCTA | -0.113
ACTCATCA | 0.00088
CATCACTA | 0.353
CGCCGTGA | 0.221
ATTCGTCG | 0.0126
CAATGCCA | -0.0721
CCAGGCTC | -0.28
ACTTTGAA | 0.0348
GAGAGAGC | -0.197
CGGTCTTC | -0.0638
CTGCGCTC | -0.292
AGGTCACA | -0.0345
CCTAGCTA | -0.162
GTACATCA | 0.275
ACGGGACA | -0.177
ACAAGATA | 0.0758
GGACGGCA | 0.25
GTACGTAC | 0.0996

Sequence | PBM E-score
ACCTTCAA | -0.00754
ACGACGGA | 0.0762
CTCATGAA | 0.158
AAGTGAAG | -0.0822
CATCATGA | 0.363
CTAGCTAG | -0.074
CTCTACGC | -0.109
AGGCGGCG | 0.204
CATAGTAA | 0.313
GGTCAACA | -0.0567
GTTACGTA | 0.46
ATCATATA | 0.299
ACGCTCCG | -0.119
GACGTAAC | 0.46
CGCCCGCC | -0.129
AGGCGAAT | 0.0491
CCCAATCG | -0.0318
ATTACGGA | 0.154
AGTCTCCC | -0.308
AGTGACAC | 0.274
ATGATTAA | 0.329
CTATATAA | 0.147
AAAAATAG | 0.118
CGGGCCGA | -0.167
ACTCACGA | -0.053

Sequence | PBM E-score
TATCATGA | 0.186
GGATCTAA | -0.0815
AATTATGT | 0.304
ACGCGCGC | 0.175
CTACCCCA | -0.16
GTACGTTA | 0.124
CAATATTG | 0.306
TCCATAAA | 0.123
AGTTGCGA | 0.0793
ACAATTAC | 0.249
AGGACGTA | -0.126
CCGCCGGA | -0.149
AGGGGCTG | -0.271
ACTGTGTA | -0.043
ATTTCCAG | 0.0306
CAAGGCAG | -0.119
GGGACGAA | -0.214
TTATCCAA | 0.162
CCGCGTCC | 0.099
AGGTATGC | 0.111
CTGCCGCA | 0.0518
ATAAGTAA | 0.164
CGAACCCG | -0.251
CTTACGTA | 0.466
AGGCTCGA | 0.0255

Sequence | PBM E-score
CGTCACCA | 0.484
CTTTAGGA | -0.0677
GGTTGCAC | -0.136
AGCAGAAC | -0.0649
AACGTAGC | 0.0195
GCAGCCGA | -0.053
AATATTAC | 0.241
GTACGTGA | 0.108
CCTGACGC | -0.0402
TGACGACA | 0.476
CATGAAAG | 0.082
AGGACGTG | -0.088
GGTCGTCA | 0.272
CAAGGCTC | -0.227
GCATTGTA | 0.047
CTAATTTC | 0.128
ACGACGAG | -0.211
TGAGATCA | 0.344
CAAAAATG | 0.133
AGCCGCAT | 0.338
CATATAAA | 0.236
CGATGAAC | -0.0118
GCGGTGAC | 0.345
ACGCTATC | 0.093
CTCACCTC | 0.0122

Sequence | PBM E-score
ATATGTCA | 0.404
AAACGCCG | 0.36
ATTGCCTA | -0.141
GAACGTCC | 0.0008
CTTACATC | 0.365
CTGCGGCA | 0.182
CGCCGCGA | 0.241
CGGAAGCA | 0.151
CAAAGGTG | -0.0715
ATTACATC | 0.433
GGGCTGGA | -0.295
ATGACATC | 0.478
GCCGGCAA | -0.108
TCGCGGCA | -0.0207
AATAAATG | 0.302
AGTCATTC | 0.0571
ACGGTCTG | -0.189
CCCATAAA | -0.0662
ACGTACGC | 0.229
CCGATAGA | -0.124
AGCCCCAC | -0.161
AAACGGCG | 0.369
GCCGCCGC | 0.205
AGCGTCAG | 0.177
CGGAAATA | 0.155

Sequence | PBM E-score
GCCATCAA | -0.169
GATCATGC | -0.137
ATTACGTA | 0.49
TCGGCTCA | -0.0753
AATACGTC | 0.323
AATATAAA | 0.331
ATTCTCGC | -0.17
GTAGCCGA | -0.191
CTATCATC | 0.0729
TAATATGA | 0.305
ACTCCAGT | -0.162
AAGAACAG | 0.0582
CCGATTTC | -0.121
GTCCGAGA | 0.0681
AGGGCTTG | -0.0617
ATGTAAAC | 0.269
CGTAATTC | 0.309
TAACCTAA | 0.158
GTCATCTA | 0.368
ATGACCTC | 0.349
GTATTGAC | 0.148
AAATACAA | 0.321
AGTCATAG | 0.0637
ACGTAATG | 0.476
ATCACCGA | 0.212

Sequence | PBM E-score
ATATGTCG | 0.185
ACATCATA | 0.443
ACCGGATA | -0.0988
GGACGAAA | 0.0732
ATGCCACG | 0.00475
AGCTGCGA | -0.198
GCATCGAA | -0.0745
AATAATAA | 0.313
TTAATAAA | 0.307
AAAATTAT | 0.378
ATCCCGTG | 0.0123
ATATGATA | 0.296
GTGCATCA | 0.0738
AGGGCAAT | -0.0329
CCAATGAA | -0.187
CGCCCCAA | 0.0361
GATACCGC | -0.0789
CTTACATA | 0.25
AAATTCGG | 0.0235
ACAAAAAC | 0.104
AGTCATTA | 0.0194
TACCCGAA | -0.133
TGACCTAA | 0.362
ACGGGACG | -0.0627
AGTGACGA | 0.399

Sequence | PBM E-score
CCATGACA | 0.271
GCTAATTA | 0.166
CTAAGACA | 0.0903
GGAAGGCC | -0.136
CATTTTAC | 0.273
AGGTCACG | 0.0374
ACGTTATC | 0.269
TCATTACA | 0.368
AGTGGGTG | 0.0423
CATTATCG | 0.0831
GTCATACA | 0.317
ATGAACTG | 0.12
ACGGCGCA | 0.349
TACTGGCA | -0.0625
TGCTGACA | 0.0293
ATCATTAC | 0.375
AGCTCATA | 0.124
ATCGGCAT | 0.23
ATTATGTC | 0.359
GACGTAAA | 0.374
CTACGTCA | 0.493
CCGAGTTC | -0.063
CCCCTACG | -0.298
TGATGAAA | 0.289
CGAGACTA | 0.0119

Sequence | PBM E-score
GACAGAAC | 0.0521
ATGATGTA | 0.462
CGAAATCA | 0.269
GGAGAATA | 0.103
TATATTAA | 0.336
CGGTTAAG | -0.0846
TGATGTAA | 0.488
ACTCCGAA | -0.169
ATGACAAC | 0.302
GGTAATAC | 0.111
AGTACGTG | -0.125
ATAAGAAT | 0.253
CGCTGACC | -0.0695
CATCATCA | 0.409
AGATGACA | 0.283
GGGTACCC | -0.239
GATCGGAC | -0.0973
CCACCTCA | -0.114
CGCCGTGC | 0.344
GGCCCTCA | -0.266
GAAATGAC | 0.32
GGAAATGA | 0.195
AATGCGGC | 0.266
AGTGACCC | -0.164
AGCAGCTC | -0.28

Sequence | PBM E-score
ACATGTCA | 0.275
CGGCTAGA | -0.038
TAATGTCA | 0.356
CTCATGAG | 0.079
ACCGTGAC | 0.291
AGGTCACT | -0.0496
ATCTCGTG | -0.0972
ATGCGGCC | 0.0608
AATTATTA | 0.321
AGTAATAA | 0.302
GCTATGAC | 0.332
GGTCACGA | 0.0109
AATCATGC | 0.0631
GCACTGTA | -0.00858
ATTCTTAG | 0.0174
AATTTTAT | 0.346
CTAAAGGC | 0.0355
ATATAAAT | 0.321
GGACGGGA | -0.285
ATATATAC | 0.281
CTCATTGA | -0.0286
AGAAATTG | 0.27
ATAAATAG | 0.135
GGACGCAA | 0.0196
AATATATT | 0.355

Sequence | PBM E-score
AACCCACC | 0.0456
AGTCTCAA | -0.217
AAGTAAGT | 0.116
AGAAAACG | 0.168
CAAACTTG | -0.0352
CCGTAAGA | -0.0536
AATGCCGA | 0.041
ATATAACG | 0.267
ACATCGGC | -0.0191
GCAAATGC | 0.0351
CTCACCAC | -0.0767
CAATATTC | -0.0581
AATTACCC | 0.0706
ATATCATC | 0.337
ACTACCTC | 0.0105
CCCGCCGC | 0.126
AAAATTAG | 0.159
AAATAAAG | 0.104
AGGTAATG | 0.101
TCACGCAA | 0.375
AGATTACC | 0.144
CATGCGGA | -0.0527
CTCACGTA | -0.00865
ATCAAACA | 0.107
AAAAGTGT | 0.0733

Sequence | PBM E-score
CACCAAAC | 0.17
AGATGATC | 0.0705
ATCATGAG | 0.146
GGAAAAGA | 0.0532
AGACGTAT | 0.144
GTAGCGAC | -0.304
CACACGGC | 0.293
CATTTGTC | 0.0906
AGGCTGGC | -0.195
CATTAGCG | -0.0563
TTCACCAA | 0.124
AACTGCTC | -0.0302
GCGTCACC | 0.448
ATGTAATC | 0.299
ATGACGAC | 0.431
ACCATCTA | -0.207
CGTCACGA | 0.449
ACCGTAAG | 0.109
CTCCGCAC | -0.0765
AAATTATC | 0.308
GATTAATA | 0.261
CTCATGAC | 0.335
TCCTTGAA | -0.0366
TCTACAGA | -0.0513
AGATTACG | 0.386

Sequence | PBM E-score
GGAGCAGA | -0.114
GGTATTTA | 0.0257
GCGGGGTA | -0.201
ACTACCTA | 0.0222
CGACCGGA | -0.305
AGCGGTCC | -0.134
ATCGACGA | 0.00463
GTAATTAA | 0.188
GTAATTAC | 0.287
CCATCATA | 0.122
TCGCGACA | -0.202
TATATACA | 0.161
CCCGTTCC | -0.132
CATACGCC | 0.156
CCGTGACA | 0.15
CTATTAAA | 0.192
GATAATCA | 0.131
AACAATAA | 0.204
AGCCAGTC | -0.244
GCATCATA | 0.339
